Measurements taken from PubChem BioAssay AID574 (The Scripps Research Institute Molecular Screening Center, 2007).
In all, about 65,000 compounds went through this assay and about 450 (0.69%) were called active. The sample holds actives, similar compounds and a random draw of the others, so the mix is not that of the screen.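 The calls were made as follows: active = activation above a set limit, the screen-wide mean activation plus 3 SD (cut at about 8.5% in these data); inactive = the rest.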

Target: 5-hydroxytryptamine receptor 1E (Homo sapiens) (UniProt P28566)
Sequence (P28566 whole entry, looked up): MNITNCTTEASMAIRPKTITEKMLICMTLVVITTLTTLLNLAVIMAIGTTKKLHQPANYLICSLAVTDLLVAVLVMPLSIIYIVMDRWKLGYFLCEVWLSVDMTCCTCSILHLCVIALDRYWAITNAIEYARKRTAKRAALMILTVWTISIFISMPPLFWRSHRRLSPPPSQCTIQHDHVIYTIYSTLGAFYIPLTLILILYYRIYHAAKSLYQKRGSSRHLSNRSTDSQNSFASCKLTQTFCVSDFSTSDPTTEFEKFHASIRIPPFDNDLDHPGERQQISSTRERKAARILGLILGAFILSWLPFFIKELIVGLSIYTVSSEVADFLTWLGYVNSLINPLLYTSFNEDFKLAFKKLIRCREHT
Experiment: 5-HT1E receptor agonists, primary screen, cell-based, HTS (AID 574);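 also: 100% = positive control agonist at 1 µM giving full maximal response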
Details: CHO 5-HT1E Ga15 NFAT-bla reporter, FRET; at 6 µM; active compounds read high; 0% DMSO wells, 100% control agonist wells

activation, inactive:
COC(=O)COc1ccc(S(=O)(=O)N2CCOCC2)cc1 -0.6%
CCOC(=O)CSc1nnc(CNC(=O)Cc2ccccc2)n1-c1ccccc1OC -0.7%
Cc1nc2ccccc2c2oc(C(=O)NCCCN3CCC(C)CC3)cc12 -0.7%
Cn1c(=O)cc(OCCCC(=O)N2CCN(Cc3ccc4c(c3)OCO4)CC2)c2ccccc21 0.8%
COc1cccc(OCC(O)CN2CCN(CCO)CC2)c1 (centres undefined) -0.1%
O=C(NC1(C(F)(F)F)N=C2SCCN2C1=O)c1ccco1 (centres undefined) -0.1%
CCc1nnc(NC(=O)CSc2nc3c(c(=O)n2-c2ccccc2OC)SCC3)s1 -0.6%
CC(C)CNC(=O)C1CCCN(S(=O)(=O)c2ccc(-n3cnnn3)cc2)C1 (centres undefined) -0.3%
O=S(=O)(c1ccc(OCC(O)CN2CCN(c3ccccc3Cl)CC2)cc1)N1CCOCC1 (centres undefined) 1.6%
CCc1ccc(Nc2ncc3c(n2)CC(c2ccco2)CC3=O)cc1 (centres undefined) -0.5%
CCOc1ccccc1/C=c1\sc2nc(-c3ccco3)nn2c1=O 0.9%
O=c1nc(N2CCOCC2)nc2n1CCO2 0.6%
Cc1ccc2nc3n(c(=O)c2c1)CCC3 -0.8%
CCOc1ccc(-c2nnn(CC(=O)N3CCN(c4ccc(OC)cc4)CC3)n2)cc1OCC -1.1%
Cc1cccc2c1N(CC(=O)OC(C)C)C(=O)C2=O 0.3%
CCCN(c1ccc(C(C)C)cc1)S(=O)(=O)c1c(C)[nH]c(=O)[nH]c1=O -0.3%
Cn1c(NC(=O)c2ccco2)c(-c2ccccc2Cl)c(=O)c2ccccc21 0.2%
COc1cccc(OCCOc2cccc(/C=N/n3cnnc3)c2)c1 -0.3%
Fc1ccccc1CCNc1nnnn1-c1ccccc1 -0.5%
CC(=C1C(=O)c2ccccc2C1=O)N1CCN(c2ccccn2)CC1 0.2%
CCN1C(=O)CS/C1=N\c1nccs1 -0.1%
Cc1cc(=O)[nH]c(SCC(N)=O)c1C#N 0.8%
CCCC1C(c2ccccc2)C(C#N)(C#N)C2(C#N)CC1(N)NC2=O (centres undefined) 0.5%
CN1CCN(Cc2c(O)ccc3c2oc(=O)c2ccccc23)CC1 -1.2%
O=C(c1cccc(C(=O)N2CCN(c3ccc(F)cc3)CC2)c1)N1CCN(c2ccc(F)cc2)CC1 0.7%
COc1ccc(OCC(=O)OCC(=O)Nc2ccc(S(=O)(=O)N3CCCCC3)cc2)cc1 -0.3%
O=C(NC1CCCC1)c1ccc(Br)s1 -1.5%
COCCCN1C(=O)c2ccc(C(=O)Nc3ccc(OC)cc3OC)cc2C1=O -0.6%
Cc1cc(C)nc(SCc2nnc(SCC(=O)Nc3ncc(C)s3)n2Cc2ccco2)n1 0.8%
CCOc1ccc(-n2c(SC(C)C(=O)OC)nc3c(c2=O)SCC3)cc1 (centres undefined) 0.4%
NS(=O)(=O)c1cc2c(cc1Cl)NC(C(Cl)Cl)NS2(=O)=O (centres undefined) -0.1%
CCSc1nc(=S)n(CC)c(C)c1C(C)=O -0.3%
CC1CCCC(N2CCN(C(=O)c3ccc(F)cc3)CC2)C1 (centres undefined) -0.1%
O=C(CCS(=O)(=O)Cc1ccccc1F)NCCCN1CCCCC1 -1.2%
Cc1nc(NC(CC(C)C)C(=O)O)c2nc(C)oc2n1 (centres undefined) -1.1%
CCOC(=O)c1sc(NC(=O)CCN2CCOCC2)c(C(=O)OCC)c1C -0.8%
O=C(Nc1nnc(-c2ccc(Cl)cc2)o1)c1ccccc1Br -0.9%
COc1ccccc1CNC(=O)Cn1cc2c(n1)CCCC2 -0.6%
CC(C)=C(NC(=O)c1ccco1)C(=O)NCCc1nc2ccccc2[nH]1 1.5%
COC(=O)C(C)C1Sc2ccccc2NC1=O (centres undefined) 0.6%
CN(C)c1ccnc2sc3c(=O)n(Cc4ccccc4)cnc3c12 0.2%
CC1CN(C2CCCCC2)c2nc3c(c(=O)n(C)c(=O)n3C)n2C1 (centres undefined) -0.2%
CC(=O)Nc1cccc(Oc2cc(C#N)c(C#N)cc2N2CCOCC2)c1 -0.6%
Cn1c(=O)cc(SCC(=O)N2CCCC2)c2cc(Cl)ccc21 -0.2%
COc1cccc(OC)c1C(=O)Nc1nnc(C(C)C)s1 -0.1%
CCOc1ccc(NC(=O)N2CCN(CC)CC2)cc1 -0.5%
Cc1ccc(C(C(=O)NCc2ccco2)N(CC2CCCO2)C(=O)Cn2nnc3ccccc32)cc1 (centres undefined) 0.3%
Cn1nc(-c2ccc(N3CCOCC3)c(NC(=O)c3ccccc3)c2)c2ccccc2c1=O -1%
COc1ccccc1C(=O)C(O)c1ccccc1OC (centres undefined) -0.2%
CCCN1C(=O)C(NC(C)=O)c2cc(OC)ccc21 (centres undefined) 0.7%
COCCCNC(=O)COc1cc(C)c(Cl)c(C)c1 -0.3%
Cc1nnc(SCc2ccc(C(=O)c3ccc(Cl)cc3)o2)n1-c1ccccc1 0.9%
CCOc1ccc2nc(NC(=O)CSc3nc4c(c(=O)n(C)c(=O)n4C)n3CC)sc2c1 -0.3%
COC(=O)c1ccc(NC(=O)c2ccco2)cc1 0.1%
CCOC(=O)CSc1nc2sc3c(c2c(=O)[nH]1)CC(C)(C)OC3 -0.1%
CN(C)CCCn1c(N)c(C#N)c2nc(C#N)c(C#N)nc21 3.5%
O=C(O)CC(Cn1cnnn1)c1ccccc1 (centres undefined) 1.2%
C=C(C)CSc1nc(N)c2c3c(sc2n1)CCC3 0.3%
CCc1c(C)nc(N)n2c(SCC(=O)N3CCN(c4ccccc4)CC3)nnc12 -0.4%
CC(C)OC(=O)CN1C(=O)c2ccccc2C1=O 0.5%
CCN(CCCNC(=O)C1CCN(S(=O)(=O)c2cnc[nH]2)CC1)c1ccccc1 -0.1%
CCCOc1ccc(/C(O)=C2/C(=O)C(=O)N(CCN(C)C)C2c2ccc(OC)c(OC)c2)cc1 (centres undefined) -0.3%
CCCS(=O)(=O)N1CCCC(C(=O)NCc2ccco2)C1 (centres undefined) 0.6%
Cc1nn(-c2cc(Cl)ccc2N)c(=O)c2ccccc12 -0.1%
O=C1NC(c2ccncc2)Nc2sc3c(c21)CCCC3 (centres undefined) 0.1%
Cc1cnc(C(=O)OCC(=O)Nc2ccc(Cl)cc2Cl)cn1 0.2%
CC1(C)C/C(=C(/C#N)C(N)=O)CCO1 -0.1%
Cc1cc(=O)oc(C)c1C(=O)NCc1ccc(F)cc1 -0.2%
CCOc1ccccc1C1C(C(=O)OC)=CN(C)C=C1C(=O)OC 7.1%
O=C(CCCn1c(=O)[nH]c2cc(Cl)ccc2c1=O)NCCN1CCN(c2ccccc2)CC1 1%
O=C(NC1CCCCC1)C1CCCN(S(=O)(=O)c2cccs2)C1 (centres undefined) -0.4%
O=C(CS(=O)(=O)Cc1ccccc1)Nc1cccnc1 1.1%
CCN(Cc1ccccc1)C(=O)CSc1nc(C)cc2c1C(=O)OC2 -0.3%
CC(C)(C)OC(=O)c1c(N)n(CCCN2CCCC2=O)c2nc3ccccc3nc12 2.2%
CCC(=O)Nc1ccccc1N1CCN(S(C)(=O)=O)CC1 -0.7%
Cc1cccc(NC(=O)CSc2nnc(CCCCCNC(=O)OC(C)(C)C)o2)c1C -1.3%
COc1ccc(/C(O)=C2/C(=O)C(=O)N(c3nc(C)c(C)s3)C2c2ccco2)cc1 (centres undefined) 0.5%
Cn1c(CN2CCOCC2)nc2cc(NC(=O)c3ccc(Cl)cc3)ccc21 0.6%
CS(=O)(=O)N(C(=O)NC(=O)NC1CCS(=O)(=O)C1)C1CCCCC1 (centres undefined) 0.1%
Cc1nnc(SCC(=O)N2CCc3ccccc32)n1-c1ccccc1 -0.4%
CCc1c(C)sc(NC(=O)c2ccc(Br)o2)c1C(=O)OC 0.2%
Cc1cn(COC/C=C/c2ccccc2)c(=O)[nH]c1=O 0.2%
CCOc1ccc(Cn2c(SCCCCC#N)nc3c2c(=O)n(C)c(=O)n3C)cc1OCC 0.1%
COc1ccc(CC(=O)n2nc(-c3cccnc3)nc2N)cc1 0.2%
CCNc1nc(NCC)nc(N(C)n2cnnc2)n1 1.1%
CC(C)OCCCNC(=O)CNC(=O)c1cccs1 1.3%
COc1ccc(S(=O)(=O)Nc2c(C)n(C)n(-c3ccccc3)c2=O)cc1 -1.6%
C=CCn1c(N)c(C(=O)OCC(C)C)c2nc3ccccc3nc21 0.4%

activation, active:
CCOc1cc(NC(=O)c2ccco2)c(OCC)cc1NC(=O)COc1ccccc1 9.5%
COc1ccc2c(c1)OC(O)(C(F)(F)C(F)F)CC2=O (centres undefined) 12%
O=C(CC(Cc1ccccc1)C(=O)O)NCCc1ccc2c(c1)OCO2 (centres undefined) 10.3%
O=C(CCn1c(=O)[nH]c2ccccc2c1=O)NCCCN1CCN(c2cccc(Cl)c2)CC1 11.7%
CC(C)Cn1c(N)c(C(=O)NCc2cccs2)c2nc3ccccc3nc21 18.4%
O=C(Nc1ccccc1)N(Cc1cccnc1)Cc1ccco1 10.7%
C=CCC(NCCCO)c1cccc(OC)c1OC (centres undefined) 10.3%
O=C(Cn1cc2c(n1)CCCCC2)NCCN1CCOCC1 9.7%
O=c1nc2s/c(=C\c3ccco3)c(=O)n2nc1Cc1ccccc1 17.9%
CC(=O)c1c(N)n(C)c(=O)n(C)c1=O 22.1%
Cc1cccc(N2CCN(Cc3c(C)n(C)n(-c4ccccc4)c3=O)CC2)c1C 41.4%
